Source: PubChem BioAssay AID1554 (Broad Institute, 2009)
In all, about 300,000 compounds went through this assay and about 520 (0.17%) were called active. For the sample, actives were picked, then their nearest neighbours and some compounds at random. Values without a mark were called inactive. Rule as the data show it: active = inhibition above about 50%; inconclusive = no clear call, values can overlap the other calls; inactive = below that.

Assay: PubChem AID 1554
Conditions: BJeLR (HRASV12) viability, CellTiter-Glo ATP luminescence, 48 h; stronger effect = higher value; concentration not given here

Compared with `COC(=O)c1c(NC(=O)c2ccccc2F)sc2c1C(C(=O)OC)CC2` (stereo not drawn), `COC(=O)c1ccc(C(=O)Nc2cc(Cl)ccc2Cl)cc1NC(=O)c1ccccc1C` is higher in inhibition: -1.69% for the first, 5.33% for the second.

First: CCOc1ccc2[nH]c3nc(SCC(=O)NC4CCCC4)nnc3c2c1
Second: CCCC(C(=O)NC1CCCC1)N(C(=O)Cn1nnc(-c2ccc(C)o2)n1)c1cccc(O)c1 (stereo not drawn)
The inhibition of the first is higher: 19.9% for the first, -0.539% for the second.

Compared with `CCOC(=O)c1c(C)[nH]c(C)c1S(=O)(=O)N(C)CC(=O)Nc1ccccc1C`, `CCOC(=O)c1c(C)nc(-c2ccccc2)nc1NC(=O)C(C)C` is lower in inhibition: 1.31% for the first, -1.6% for the second.

Compared with `O=C(NNc1c2ccccc2nc2ccccc12)c1cc2ccccc2cc1O`, `COc1cccc(NC(=O)c2ccccc2N(Cc2ccccc2)S(C)(=O)=O)c1` is lower in inhibition: 11.9% for the first, 3.05% for the second.

Going from `NC(=O)C1CC(=O)N(c2ccc(OCC(=O)NCc3ccccc3)cc2)C1` (stereo not drawn) to `COc1ccc(S(=O)(=O)N2CCOCC2)cc1NC(=O)COc1ccccc1`, the inhibition rises from -5.85% to -1.51%.

Compared with `COc1cccc(-c2cc(C(=O)N3CCN(c4ccccc4OC)CC3)no2)c1`, `COc1ccccc1N1CCN(C(=O)c2cc(=O)c3cc(C)ccc3o2)CC1` is higher in inhibition: -5.2% for the first, 8.05% for the second.

Going from `Cc1ccc(-c2cc(C(F)(F)F)n3ncc(C(=O)N4CCCCC4c4cccnc4)c3n2)cc1` (stereo not drawn) to `COc1ccc(C2=NS(=O)(=O)N(C)C(C(=O)N3CCCCC3)=C2)cc1`, the inhibition rises from -3.16% to -1.58%.

Compared with `CSc1n[nH]c(=S)n1N`, `CC(C)n1c(-c2ccncc2)n[nH]c1=S` is lower in inhibition: 6.98% for the first, -1.2% for the second.

Going from `CCOC(=O)c1cccc(NC(=O)CCn2nnc3ccccc32)c1` to `COc1ccccc1N(C(=O)Cn1nnc2ccccc21)C(C(=O)NCc1ccco1)c1ccc(C)o1` (stereo not drawn), the inhibition falls from 5.93% to -3.41%.

First: COc1c(C(=O)N2CCCC2)ccc2ccccc12
Second: COc1ccc(C(C(O)C(=O)c2c[nH]c3ccccc23)N2CCN(c3ccccc3)CC2)cc1 (stereo not drawn)
The inhibition of the first is lower: -16.2% for the first, 0.745% for the second.

Compared with `O=c1[nH]snc1-c1c(Cl)cccc1Cl`, `Cc1ccc(CNC(=O)c2cccnc2Cl)cc1` is higher in inhibition: 1.3% for the first, 1.72% for the second.

Going from `COc1ccc2c(c1)CCNC2Cc1ccc(OC)c(O)c1` (stereo not drawn) to `CCc1ccc(OCC2c3cc(OC)c(OC)cc3CCN2C(C)=O)cc1` (stereo not drawn), the inhibition falls from -7.5% to -19.6%.

Compared with `CN(c1ccccc1)S(=O)(=O)c1cccc(C(=O)NNC(=O)c2ccncc2)c1`, `O=C(NCc1ccco1)c1ccc(NS(=O)(=O)c2cccc([N+](=O)[O-])c2)cc1` is higher in inhibition: -13.6% for the first, 5.53% for the second.

Going from `COc1cc(NS(=O)(=O)c2ccc(NC(=O)CN3C(=O)c4ccccc4C3=O)cc2)ncn1` to `Cc1c(NC(=O)Nc2cccc([N+](=O)[O-])c2)c(=O)n(-c2ccccc2)n1C`, the inhibition rises from -1.96% to 1.78%.

Compared with `COc1ccc(CNC(=O)CCC(=O)Nc2nnc(C(C)C)s2)cc1`, `Cc1ccc(CN2CCNC(=O)C2CC(=O)NCc2csc(C(C)C)n2)cc1` (stereo not drawn) is lower in inhibition: 2.41% for the first, -3.33% for the second.

First: O=C(NCc1ccc2c(c1)OCO2)c1sccc1Br
Second: COc1ccc(C2=NOC(Cn3nc(C(=O)NCc4ccc5c(c4)OCO5)cc3-c3ccccc3)C2)cc1 (stereo not drawn)
The inhibition of the first is lower: -9.24% for the first, 8.13% for the second.

First: CSc1nc(C)nc(C2CC2)c1C#N
Second: Cc1cccc(-n2ncc(C#N)c2-n2cccc2)c1
The inhibition of the first is higher: -2.16% for the first, -4.28% for the second.

First: CCOc1ccc(C(CC(=O)O)n2cnnn2)cc1OC (stereo not drawn)
Second: CCOc1ccc(C(CC(=O)O)NC(=O)C23CC4CC(CC(C4)C2)C3)cc1OC (stereo not drawn)
The inhibition of the first is lower: -0.928% for the first, 8.09% for the second.

Compared with `COc1ccc(NC(=O)C(C)N2c3cccc4cccc(c34)S2(=O)=O)c(OC)c1` (stereo not drawn), `Cc1cc(F)ccc1NC(=O)C(C)n1c2ccccc2c2nc(=O)cc(C)n21` (stereo not drawn) is higher in inhibition: -7.67% for the first, -6.86% for the second.

Compared with `O=C(c1cccc(F)c1)N1CCC(O)(c2cccnc2)CC1`, `Brc1ccc2ncnc(NCc3cccnc3)c2c1` is higher in inhibition: 1.27% for the first, 4.75% for the second.

Going from `Cc1ccc(Nc2cc(C)nc3c(C)ccc([N+](=O)[O-])c23)cc1` to `Cc1ccc(Cn2cc(C(=O)NN)c(=O)c3ccc(F)cc32)cc1`, the inhibition falls from -0.482% to -4.45%.

Compared with `N#Cc1c(-c2cccs2)nc(SCC(=O)c2ccc(Br)cc2)[nH]c1=O`, `COc1cc(/C=C(\C#N)c2nc3ccccc3[nH]2)ccc1O` is lower in inhibition: -2.63% for the first, -5.76% for the second.

First: COc1ccc(Nc2ncc(F)c(N3CCOCC3)n2)cc1
Second: CCCCOc1ccc(C(=O)NN2CCN(C)CC2)cc1
The inhibition of the first is lower: -4.96% for the first, 1.04% for the second.

Going from `Cc1nnc(NC(=O)/C=C/c2ccco2)s1` to `O=C(/C=C/c1ccco1)Nc1cccc(-c2nc3ccccc3[nH]2)c1`, the inhibition falls from 2.63% to -10.7%.

Compared with `CCCOc1ccc(C(=O)CCC(=O)OC(C)C(=O)Nc2ccc(NC(C)=O)cc2)cc1` (stereo not drawn), `CC(C)CNC(=S)NC(=O)c1ccc(Cl)cc1` is lower in inhibition: 0.465% for the first, -11.5% for the second.

Going from `CCOc1cc(C2C(C(=O)OC(C)C)=C(C)NC3=C2C(=O)CCC3)cc([N+](=O)[O-])c1O` (stereo not drawn) to `Cc1ccc(S(=O)(=O)N2CCCC2C(=O)OCc2nc3sc(C)c(C)c3c(=O)[nH]2)cc1` (stereo not drawn), the inhibition rises from -2.99% to 2%.

Going from `COc1cc(C(CCN2CCN(c3ccccc3)CC2)c2c(OC)cc(OC)c3ccc(=O)oc23)cc(OC)c1OC` (stereo not drawn) to `CC[C@]1(O)CC2CN(CCc3c([nH]c4ccccc34)[C@@](C(=O)OC)(c3cc4c(cc3OC)N(C=O)[C@H]3[C@@](O)(C(=O)OC)[C@H](OC(C)=O)[C@]5(CC)C=CCN6CC[C@]43[C@@H]65)C2)C1` (stereo partly drawn), the inhibition rises from -7.5% to 34.8%.

Compared with `COC(=O)C(C(=O)Nc1cccc(Cl)c1C)C1CCCC1` (stereo not drawn), `CCN1C(=O)N[C@@H](c2ccccc2)C(C(=O)OC)=C1C` is higher in inhibition: -7.59% for the first, 2.76% for the second.

Compared with `COc1ccc(/C=C/C2=CC(C)(C)NC(=S)N2)c(OC)c1`, `CCOC(=O)CNc1nc(Cl)nc(Nc2ccc(OC)cc2OC)n1` is higher in inhibition: -7.98% for the first, -1.85% for the second.

Compared with `NC(=O)CC[C@@H]1NC(=O)[C@H](CO)NC(=O)c2cc([N+](=O)[O-])cc(I)c2NCC[C@@H](C(N)=O)NC1=O`, `O=C(Nc1ccc(Cl)cc1)/C(=C1\CCCN1)[N+](=O)[O-]` is lower in inhibition: -1.96% for the first, -2.59% for the second.

First: COc1cc(-c2c(-c3ccc4c(c3)OCO4)noc2C)ccc1F
Second: COc1ccc(S(=O)(=O)Nc2ccc3c(c2)OCO3)cc1Cl
The inhibition of the first is lower: -5.31% for the first, 4.86% for the second.

First: C=CCNc1nc(N)c([N+](=O)[O-])c(NC2CCCCC2)n1
Second: CC(C)Cc1nnc(NC(=O)CN2C(=O)NC3(CCCCC3)C2=O)s1
The inhibition of the first is lower: -1.25% for the first, 4.35% for the second.

Going from `CC(=O)NCCc1ccc(S(=O)(=O)N(C)C2CCS(=O)(=O)C2)cc1` (stereo not drawn) to `CC(C)CN(C(=O)c1cccc(S(=O)(=O)N2CCCCC2)c1)C1CCS(=O)(=O)C1` (stereo not drawn), the inhibition falls from 7.45% to 2.4%.

First: CC1(C)O[C@H]2CC(=O)OCC23[C@H]2CC[C@@]4(C)[C@H](c5ccoc5)OC(=O)[C@H]5O[C@]54[C@]2(C)C(=O)C[C@@H]13 (stereo partly drawn)
Second: CC[C@H]1CC2CN3CCc4c([nH]c5ccccc45)C(C(=O)OC)(C2)C13 (stereo partly drawn)
The inhibition of the first is higher: 4.22% for the first, 2.65% for the second.

First: CN(C)CCN(Cc1ccccc1)S(=O)(=O)c1csc(C(N)=O)c1
Second: CC1COc2ccccc2N1S(=O)(=O)c1ccccc1 (stereo not drawn)
The inhibition of the first is higher: 7.25% for the first, -0.313% for the second.

Going from `CCCOc1ccccc1C1CC(=O)Nc2cc3c(cc21)OCO3` (stereo not drawn) to `O=c1c(Cl)c(NC2CC2)cnn1-c1ccccc1`, the inhibition falls from 21.8% to -3.03%.

Compared with `CC(C)(C)c1cc(NC(=O)NN2CCOCC2)nn1-c1c(Cl)cc(Cl)cc1Cl`, `CC(NC(=O)Cn1cc(C(F)(F)F)cc(Cl)c1=O)c1ccccc1` (stereo not drawn) is lower in inhibition: -1.25% for the first, -4.93% for the second.

Going from `O=C(NNC(=O)c1ccccc1[N+](=O)[O-])Nc1ccccc1C(F)(F)F` to `OCCn1c(-c2ccccc2)csc1=Nc1ccccc1`, the inhibition rises from 1.35% to 3.02%.

First: CC12C(=O)N(n3cnnc3)C(=O)C1C1C=CC2C1 (stereo not drawn)
Second: Clc1ccc2c(c1)C1=C(C(c3ccncc3)O2)C(c2ccc(Br)cc2)n2ncnc2N1 (stereo not drawn)
The inhibition of the first is higher: 6.14% for the first, -10% for the second.

For `CCOC(=O)c1c(C)[nH]c2c1-c1ccccc1C(=O)C2=O`, the inhibition was 74.1% (active).
With `COc1ccccc1N1CCN(C(=O)c2cc(=O)c3cc(C)cc(C)c3o2)CC1` the inhibition was 58.9% (active).
For `CC[C@H]1CN2CCc3cc(OC)c(OC)cc3[C@@H]2C[C@@H]1C[C@H]1NCCc2cc(OC)c(OC)cc21`, the inhibition was 71.3% (active).
In the case of `O=C(/C=C/c1ccco1)Nc1ccc(Oc2ccccc2)cc1`, the inhibition is reported as 66.3% (active).
With `CCCOc1ccc(C(=O)C(CCC(CNCC)C(=O)c2ccc(OCCC)cc2)CNCC)cc1` (stereo not drawn) the inhibition was 137% (active).
In the case of `CCC(=C/c1sc2ccc3ccccc3c2[n+]1C)/C=C1\Sc2ccc3ccccc3c2N1C`, the inhibition is reported as 60.9% (active).
With `COc1ccccc1C1C2=C(COC2=O)Nc2cc3c(cc21)OCO3` (stereo not drawn) the inhibition was 71.8% (active).
With `COc1ccc(/C=C(\C#N)c2c[nH]c3ccccc23)cc1` the inhibition was 52.5% (active).
For `Cc1cccc(-n2ncc(Cl)c(Cl)c2=O)c1`, the inhibition was 90.5% (active).
In the case of `CC[C@]1(O)C[C@@H]2CN(CCc3c([nH]c4ccccc34)[C@@](C(=O)OC)(c3cc4c(cc3OC)N(C)[C@H]3[C@@](O)(C(=O)OC)[C@H](OC(C)=O)[C@]5(CC)C=CCN6CC[C@]43[C@@H]65)C2)C1`, the inhibition is reported as 69.1% (active).
